Our source for the binding signal values is PMC7862700, “An all-to-all approach to the identification of sequence-specific readers for epigenetic DNA modifications on cytosine”.

What all share (experiment): DAPPL (digital affinity profiling via proximity ligation, sequencing); 10 mM Tris-HCl pH 7.5, 50 mM NaCl, 1 mM DTT, 4% glycerol, room temperature, 30 min; GST-TFs on glutathione beads, 16-mer random dsDNA library, 0.1% formaldehyde crosslink after washing; high values mean tight binding
For assay [1], the target named is T1, FEV (Homo sapiens, UniProt Q99581 1-238).
T1 sequence: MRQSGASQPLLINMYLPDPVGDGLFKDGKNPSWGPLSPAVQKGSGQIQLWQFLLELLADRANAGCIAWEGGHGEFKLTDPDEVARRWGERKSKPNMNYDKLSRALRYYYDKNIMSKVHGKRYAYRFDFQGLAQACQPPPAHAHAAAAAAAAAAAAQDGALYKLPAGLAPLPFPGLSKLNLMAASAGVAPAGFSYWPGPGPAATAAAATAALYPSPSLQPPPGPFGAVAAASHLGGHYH
The settings on record: protein: recombinant; tags: N-terminal GST; dsDNA, one strand shown. A digest of the protocol: (§1)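 Pools were built from human transcription factors expressed in yeast as GST fusions, captured on glutathione beads and DNA-barcoded, along with a tag-only sample. Incubation with 200 nmole of a 16-mer random double-stranded DNA library lasted 30 min at room temperature in Tris/NaCl/DTT/glycerol buffer, and was followed by washing, 0.1% formaldehyde crosslinking, proximity ligation, PCR amplification and Illumina NextSeq500 sequencing. Binding signal is the quotient of each hexamer's read frequency for a factor and its frequency for the tag-only sample.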

Assay [2] has as its target ETV5 (Homo sapiens, UniProt P41161 1-510). The settings on record: protein: recombinant; tags: N-terminal GST; dsDNA, one strand shown. The method, boiled down:
as §1

Assay [3] deals with HSF1 (Homo sapiens, UniProt Q00613 1-529). The note with it: protein: recombinant; tags: N-terminal GST; chain copies: 3; dsDNA, one strand shown. A digest of the protocol:
as §1

Assay [4] deals with T2, SPIC (Homo sapiens, UniProt Q8N5J4 1-248).
T2 sequence: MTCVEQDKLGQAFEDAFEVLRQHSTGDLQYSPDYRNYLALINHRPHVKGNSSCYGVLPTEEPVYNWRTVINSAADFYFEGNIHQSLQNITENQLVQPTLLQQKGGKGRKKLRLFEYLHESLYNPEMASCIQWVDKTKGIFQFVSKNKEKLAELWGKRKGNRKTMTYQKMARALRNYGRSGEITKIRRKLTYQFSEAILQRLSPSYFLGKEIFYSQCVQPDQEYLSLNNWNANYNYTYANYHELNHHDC
The settings on record: protein: recombinant; tags: N-terminal GST; dsDNA, one strand shown. The method, boiled down: as §1

The target in assay [5] is ELF4 (Homo sapiens, UniProt Q99607 1-663). The note with it: protein: recombinant; tags: N-terminal GST; dsDNA, one strand shown. A digest of the protocol:
as §1

The target of assay [6] is T3, ELK4 (Homo sapiens, UniProt P28324-2 1-405).
T3 sequence: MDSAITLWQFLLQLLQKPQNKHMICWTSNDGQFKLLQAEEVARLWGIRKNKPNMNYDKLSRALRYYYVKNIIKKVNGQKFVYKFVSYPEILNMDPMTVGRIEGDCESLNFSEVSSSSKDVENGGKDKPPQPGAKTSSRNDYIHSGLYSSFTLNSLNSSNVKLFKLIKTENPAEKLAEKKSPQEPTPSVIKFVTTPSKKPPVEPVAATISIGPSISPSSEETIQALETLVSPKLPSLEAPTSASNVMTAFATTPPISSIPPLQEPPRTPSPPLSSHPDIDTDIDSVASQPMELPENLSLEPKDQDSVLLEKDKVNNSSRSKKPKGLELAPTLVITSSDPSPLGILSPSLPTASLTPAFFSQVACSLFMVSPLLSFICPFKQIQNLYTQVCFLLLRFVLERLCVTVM
The note with it: protein: recombinant; tags: N-terminal GST; dsDNA, one strand shown. A digest of the protocol: as §1

For assay [7], the target named is T4, ETV2 (Homo sapiens, UniProt O00321 1-342).
T4 sequence: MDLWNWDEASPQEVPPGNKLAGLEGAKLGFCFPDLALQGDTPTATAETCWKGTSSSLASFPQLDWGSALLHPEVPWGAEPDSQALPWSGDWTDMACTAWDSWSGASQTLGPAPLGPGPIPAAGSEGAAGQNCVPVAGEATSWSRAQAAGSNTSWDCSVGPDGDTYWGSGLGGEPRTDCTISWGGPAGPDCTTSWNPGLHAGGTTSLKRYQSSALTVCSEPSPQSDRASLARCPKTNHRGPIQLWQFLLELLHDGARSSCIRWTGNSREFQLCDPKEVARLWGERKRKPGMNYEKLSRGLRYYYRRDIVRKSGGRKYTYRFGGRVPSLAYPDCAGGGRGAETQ
The note with it: protein: recombinant; tags: N-terminal GST; dsDNA, one strand shown. The method, boiled down: as §1

The target of assay [8] is T5, ELF3 (Homo sapiens, UniProt P78545 1-371).
T5 sequence: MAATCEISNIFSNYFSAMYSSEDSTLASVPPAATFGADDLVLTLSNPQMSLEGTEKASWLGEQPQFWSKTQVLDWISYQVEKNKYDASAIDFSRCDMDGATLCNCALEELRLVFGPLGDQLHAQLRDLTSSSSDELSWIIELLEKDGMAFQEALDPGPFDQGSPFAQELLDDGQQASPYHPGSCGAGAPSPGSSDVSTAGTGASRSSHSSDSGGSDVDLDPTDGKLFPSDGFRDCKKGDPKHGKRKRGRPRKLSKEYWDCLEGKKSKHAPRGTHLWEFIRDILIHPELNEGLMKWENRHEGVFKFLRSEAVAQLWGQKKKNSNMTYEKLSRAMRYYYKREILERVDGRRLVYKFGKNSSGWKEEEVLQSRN
The note with it: protein: recombinant; tags: N-terminal GST; dsDNA, one strand shown. A digest of the protocol: as §1

For assay [9], the target named is CRX (Homo sapiens, UniProt O43186 1-299). The note with it: protein: recombinant; tags: N-terminal GST; dsDNA, one strand shown. A digest of the protocol: as §1
Assay [10] concerns the target ETV1 (Homo sapiens, UniProt P50549 1-477). The note with it: protein: recombinant; tags: N-terminal GST; dsDNA, one strand shown. The method, boiled down: as §1
Assay [11] addresses T6, ERF (Homo sapiens, UniProt P50548 1-548).
T6 sequence: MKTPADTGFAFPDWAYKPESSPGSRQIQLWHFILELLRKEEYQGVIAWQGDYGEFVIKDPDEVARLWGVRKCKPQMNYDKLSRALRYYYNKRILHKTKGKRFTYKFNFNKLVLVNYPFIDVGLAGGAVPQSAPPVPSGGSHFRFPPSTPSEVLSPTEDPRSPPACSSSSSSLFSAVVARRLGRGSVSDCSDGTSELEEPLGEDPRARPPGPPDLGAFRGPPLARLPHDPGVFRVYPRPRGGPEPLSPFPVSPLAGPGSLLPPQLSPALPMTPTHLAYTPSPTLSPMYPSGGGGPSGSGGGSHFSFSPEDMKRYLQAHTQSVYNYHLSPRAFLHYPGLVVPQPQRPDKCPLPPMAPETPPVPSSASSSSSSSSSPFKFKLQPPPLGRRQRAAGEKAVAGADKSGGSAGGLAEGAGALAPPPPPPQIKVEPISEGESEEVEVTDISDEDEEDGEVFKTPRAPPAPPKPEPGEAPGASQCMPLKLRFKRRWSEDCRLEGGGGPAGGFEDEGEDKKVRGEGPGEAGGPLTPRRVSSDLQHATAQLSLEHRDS
The settings on record: protein: recombinant; tags: N-terminal GST; dsDNA, one strand shown. A digest of the protocol: as §1

The target in assay [12] is T7, ETV3L (Homo sapiens, UniProt Q6ZN32 1-361).
T7 sequence: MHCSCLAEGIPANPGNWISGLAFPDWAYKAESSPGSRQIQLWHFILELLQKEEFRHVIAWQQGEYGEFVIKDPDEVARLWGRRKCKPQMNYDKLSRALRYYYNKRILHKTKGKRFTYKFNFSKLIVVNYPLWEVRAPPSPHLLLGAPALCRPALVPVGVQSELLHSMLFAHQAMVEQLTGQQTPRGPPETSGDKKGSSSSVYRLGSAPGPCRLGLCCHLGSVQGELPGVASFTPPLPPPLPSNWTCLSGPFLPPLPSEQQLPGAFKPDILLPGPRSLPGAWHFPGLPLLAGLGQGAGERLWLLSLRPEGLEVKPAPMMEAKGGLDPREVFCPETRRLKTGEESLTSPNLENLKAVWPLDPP
The settings on record: protein: recombinant; tags: N-terminal GST; dsDNA, one strand shown. The method, boiled down: as §1

The target of assay [13] is T8, ETS2 (Homo sapiens, UniProt P15036 1-469).
T8 sequence: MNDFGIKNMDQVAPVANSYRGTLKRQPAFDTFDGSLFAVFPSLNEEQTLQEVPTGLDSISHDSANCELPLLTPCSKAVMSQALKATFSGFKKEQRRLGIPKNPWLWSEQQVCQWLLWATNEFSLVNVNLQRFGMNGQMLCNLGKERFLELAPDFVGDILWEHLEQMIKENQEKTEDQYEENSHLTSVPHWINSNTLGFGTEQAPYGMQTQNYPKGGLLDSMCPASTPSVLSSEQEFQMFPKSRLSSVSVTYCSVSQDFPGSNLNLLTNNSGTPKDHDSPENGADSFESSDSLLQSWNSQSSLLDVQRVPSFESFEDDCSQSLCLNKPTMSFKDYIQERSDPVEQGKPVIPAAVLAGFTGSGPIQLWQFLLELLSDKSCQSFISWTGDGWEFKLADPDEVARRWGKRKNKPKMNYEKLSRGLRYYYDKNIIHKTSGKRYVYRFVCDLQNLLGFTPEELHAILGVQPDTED
The settings on record: protein: recombinant; tags: N-terminal GST; dsDNA, one strand shown. The method, boiled down: as §1

Assay [14] deals with T9, SPDEF (Homo sapiens, UniProt O95238 1-335).
T9 sequence: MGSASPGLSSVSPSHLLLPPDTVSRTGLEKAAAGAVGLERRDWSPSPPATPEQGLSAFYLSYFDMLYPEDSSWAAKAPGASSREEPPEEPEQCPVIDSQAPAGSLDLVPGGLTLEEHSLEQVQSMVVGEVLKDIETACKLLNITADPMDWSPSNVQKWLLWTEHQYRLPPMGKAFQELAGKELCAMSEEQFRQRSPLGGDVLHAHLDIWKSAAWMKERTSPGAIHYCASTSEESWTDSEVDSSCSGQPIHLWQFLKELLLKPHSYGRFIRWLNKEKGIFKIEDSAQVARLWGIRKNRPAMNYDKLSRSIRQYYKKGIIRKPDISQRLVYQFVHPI
The settings on record: protein: recombinant; tags: N-terminal GST; dsDNA, one strand shown. A digest of the protocol: as §1

Assay [15] deals with T10, ETV7 (Homo sapiens, UniProt Q9Y603 1-341).
T10 sequence: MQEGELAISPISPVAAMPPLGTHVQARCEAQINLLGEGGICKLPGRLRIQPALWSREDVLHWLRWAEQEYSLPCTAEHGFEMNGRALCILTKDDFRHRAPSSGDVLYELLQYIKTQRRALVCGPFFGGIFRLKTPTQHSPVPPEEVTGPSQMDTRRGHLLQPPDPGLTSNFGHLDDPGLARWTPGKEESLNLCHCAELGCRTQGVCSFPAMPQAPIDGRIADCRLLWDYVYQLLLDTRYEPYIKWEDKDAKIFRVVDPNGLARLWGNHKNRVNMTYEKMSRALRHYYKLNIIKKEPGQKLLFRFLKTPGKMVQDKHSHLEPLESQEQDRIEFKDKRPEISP
The note with it: protein: recombinant; tags: N-terminal GST; dsDNA, one strand shown. The method, boiled down:
as §1

The target of assay [16] is T11, ELF5 (Homo sapiens, UniProt Q9UKW6-2 1-255).
T11 sequence: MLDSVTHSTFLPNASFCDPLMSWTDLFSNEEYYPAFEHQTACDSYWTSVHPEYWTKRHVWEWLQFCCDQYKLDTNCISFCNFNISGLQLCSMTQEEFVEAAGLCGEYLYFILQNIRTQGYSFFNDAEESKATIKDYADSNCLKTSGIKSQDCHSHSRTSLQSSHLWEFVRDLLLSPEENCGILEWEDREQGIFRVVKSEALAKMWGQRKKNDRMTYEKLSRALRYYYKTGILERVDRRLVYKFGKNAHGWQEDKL
The note with it: protein: recombinant; tags: N-terminal GST; dsDNA, one strand shown. The method, boiled down:
as §1

The target of assay [17] is T12, ETV3 (Homo sapiens, UniProt P41162-2 1-143).
T12 sequence: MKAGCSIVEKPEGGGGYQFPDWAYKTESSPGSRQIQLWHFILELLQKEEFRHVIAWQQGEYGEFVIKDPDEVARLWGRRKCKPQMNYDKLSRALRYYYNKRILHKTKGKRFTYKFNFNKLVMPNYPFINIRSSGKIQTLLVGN
The settings on record: protein: recombinant; tags: N-terminal GST; dsDNA, one strand shown. The method, boiled down:
as §1

Assay [18] concerns the target ETV6 (Homo sapiens, UniProt P41212 1-452). The note with it: protein: recombinant; tags: N-terminal GST; dsDNA, one strand shown. A digest of the protocol:
as §1

Sequence of ELF4 (Q99607 whole entry): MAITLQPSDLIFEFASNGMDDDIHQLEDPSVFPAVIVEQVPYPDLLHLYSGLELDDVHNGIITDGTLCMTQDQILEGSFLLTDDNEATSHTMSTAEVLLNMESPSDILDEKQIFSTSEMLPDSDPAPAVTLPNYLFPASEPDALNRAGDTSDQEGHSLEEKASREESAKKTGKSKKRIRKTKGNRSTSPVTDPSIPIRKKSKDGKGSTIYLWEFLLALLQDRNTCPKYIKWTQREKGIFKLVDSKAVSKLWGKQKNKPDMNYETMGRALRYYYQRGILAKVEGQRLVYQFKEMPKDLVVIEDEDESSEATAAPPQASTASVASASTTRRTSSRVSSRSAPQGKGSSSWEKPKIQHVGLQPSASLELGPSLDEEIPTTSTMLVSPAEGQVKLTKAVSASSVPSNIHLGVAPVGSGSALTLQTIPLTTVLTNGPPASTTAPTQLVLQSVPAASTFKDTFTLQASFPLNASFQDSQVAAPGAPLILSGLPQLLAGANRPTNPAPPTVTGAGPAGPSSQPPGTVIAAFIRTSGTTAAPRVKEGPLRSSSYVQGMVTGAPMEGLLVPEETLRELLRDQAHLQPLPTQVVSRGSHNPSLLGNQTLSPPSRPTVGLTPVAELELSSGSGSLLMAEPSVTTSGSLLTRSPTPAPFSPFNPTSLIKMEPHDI
Sequence of ETV5 (P41161 whole entry): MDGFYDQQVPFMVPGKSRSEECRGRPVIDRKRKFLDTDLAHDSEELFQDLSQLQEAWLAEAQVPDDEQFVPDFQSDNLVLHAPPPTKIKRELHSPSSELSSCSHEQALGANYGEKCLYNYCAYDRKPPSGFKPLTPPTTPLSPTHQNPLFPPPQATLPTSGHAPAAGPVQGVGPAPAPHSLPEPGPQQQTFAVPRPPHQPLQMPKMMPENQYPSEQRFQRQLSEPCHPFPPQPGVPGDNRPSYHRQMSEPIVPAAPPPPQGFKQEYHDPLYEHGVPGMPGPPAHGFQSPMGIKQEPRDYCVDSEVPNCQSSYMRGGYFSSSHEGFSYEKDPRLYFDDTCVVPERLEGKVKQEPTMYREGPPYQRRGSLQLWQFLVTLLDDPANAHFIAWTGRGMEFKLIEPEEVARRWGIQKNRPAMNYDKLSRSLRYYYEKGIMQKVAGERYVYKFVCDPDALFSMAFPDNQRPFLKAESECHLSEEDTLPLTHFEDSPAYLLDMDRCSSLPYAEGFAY
Sequence of ETV1 (P50549 whole entry): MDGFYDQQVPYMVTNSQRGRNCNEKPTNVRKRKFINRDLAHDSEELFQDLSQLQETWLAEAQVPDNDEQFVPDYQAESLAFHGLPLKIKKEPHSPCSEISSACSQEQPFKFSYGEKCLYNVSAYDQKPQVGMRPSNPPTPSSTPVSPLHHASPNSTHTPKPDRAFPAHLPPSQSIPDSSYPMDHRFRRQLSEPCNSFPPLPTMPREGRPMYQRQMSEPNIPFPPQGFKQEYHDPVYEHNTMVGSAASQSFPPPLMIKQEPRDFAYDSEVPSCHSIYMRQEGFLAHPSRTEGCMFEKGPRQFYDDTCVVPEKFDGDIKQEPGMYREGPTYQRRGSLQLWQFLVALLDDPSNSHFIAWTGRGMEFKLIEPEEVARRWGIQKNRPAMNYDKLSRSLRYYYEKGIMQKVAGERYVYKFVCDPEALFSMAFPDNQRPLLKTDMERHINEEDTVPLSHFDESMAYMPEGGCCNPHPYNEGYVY
Sequence of CRX (O43186 whole entry): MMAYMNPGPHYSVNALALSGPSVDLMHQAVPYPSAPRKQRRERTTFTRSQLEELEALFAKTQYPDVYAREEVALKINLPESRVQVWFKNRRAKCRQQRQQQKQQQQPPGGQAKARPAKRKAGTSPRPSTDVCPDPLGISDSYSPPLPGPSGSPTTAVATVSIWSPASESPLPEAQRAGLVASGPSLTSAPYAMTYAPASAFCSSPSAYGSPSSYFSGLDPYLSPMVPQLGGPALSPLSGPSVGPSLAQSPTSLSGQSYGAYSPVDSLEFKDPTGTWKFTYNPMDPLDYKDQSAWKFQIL
Sequence of HSF1 (Q00613 whole entry): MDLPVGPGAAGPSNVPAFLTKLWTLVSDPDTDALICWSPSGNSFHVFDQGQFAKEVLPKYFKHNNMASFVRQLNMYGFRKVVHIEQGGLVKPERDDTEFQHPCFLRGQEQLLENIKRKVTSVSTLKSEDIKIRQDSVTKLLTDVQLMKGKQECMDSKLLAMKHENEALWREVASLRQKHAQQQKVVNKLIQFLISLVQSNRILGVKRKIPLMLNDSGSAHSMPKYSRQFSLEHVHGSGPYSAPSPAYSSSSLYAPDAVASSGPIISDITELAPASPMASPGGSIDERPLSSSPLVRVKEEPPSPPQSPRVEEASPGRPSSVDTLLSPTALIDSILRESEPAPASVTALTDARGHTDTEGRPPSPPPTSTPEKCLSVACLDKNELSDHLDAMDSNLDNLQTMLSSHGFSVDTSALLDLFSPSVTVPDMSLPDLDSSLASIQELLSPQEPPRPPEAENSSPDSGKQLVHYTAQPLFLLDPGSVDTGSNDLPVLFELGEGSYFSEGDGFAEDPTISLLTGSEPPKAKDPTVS
Sequence of ETV6 (P41212 whole entry): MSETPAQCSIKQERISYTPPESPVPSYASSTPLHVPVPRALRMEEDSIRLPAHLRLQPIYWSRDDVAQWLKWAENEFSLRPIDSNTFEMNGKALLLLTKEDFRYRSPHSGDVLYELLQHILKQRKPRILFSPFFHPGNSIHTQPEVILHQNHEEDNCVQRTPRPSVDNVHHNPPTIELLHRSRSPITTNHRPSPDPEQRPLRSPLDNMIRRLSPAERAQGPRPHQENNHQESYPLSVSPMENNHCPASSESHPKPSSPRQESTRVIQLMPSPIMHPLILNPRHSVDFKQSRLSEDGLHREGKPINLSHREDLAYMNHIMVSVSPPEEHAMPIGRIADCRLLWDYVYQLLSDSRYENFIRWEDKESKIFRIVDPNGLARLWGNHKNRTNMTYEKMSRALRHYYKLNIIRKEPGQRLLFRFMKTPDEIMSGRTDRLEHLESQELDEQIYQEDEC

Take TTGCCC: the binding signal in [1] is 1.46 fold enrichment (6-mer frequency, TF over GST control); in assay [2], 1.32 fold enrichment (6-mer frequency, TF over GST control); in assay [3] it was 1.2 fold enrichment (6-mer frequency, TF over GST control); in assay [4], 1.28 fold enrichment (6-mer frequency, TF over GST control); in assay [5], 1.4 fold enrichment (6-mer frequency, TF over GST control); in [6], 1.42 fold enrichment (6-mer frequency, TF over GST control). Further, the binding signal is 1.25 fold enrichment (6-mer frequency, TF over GST control) in assay [7]; 1.33 fold enrichment (6-mer frequency, TF over GST control) in [8]; 1.2 fold enrichment (6-mer frequency, TF over GST control) in assay [9]; 1.22 fold enrichment (6-mer frequency, TF over GST control) in assay [10]; 1.3 fold enrichment (6-mer frequency, TF over GST control) in assay [11]; 1.41 fold enrichment (6-mer frequency, TF over GST control) in assay [12]. Moreover, the binding signal in assay [13] was 1.43 fold enrichment (6-mer frequency, TF over GST control); in assay [14], 1.38 fold enrichment (6-mer frequency, TF over GST control); in assay [15] it was 1.38 fold enrichment (6-mer frequency, TF over GST control); in assay [16], 1.22 fold enrichment (6-mer frequency, TF over GST control); in assay [17], 1.35 fold enrichment (6-mer frequency, TF over GST control); in [18], 1.23 fold enrichment (6-mer frequency, TF over GST control).
